Compound activity: PubChem BioAssay, Broad Institute
The entries come from a sample that favours hits as a whole.
C diff growth: C. difficile growth inhibition. 0.25% of 86,000 active. growth activity, negative = inhibition, % at 16 µg/mL (by protocol). Clostridium difficile clinical isolate growth, OD600, 24 h; stronger effect = lower value;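 active means mean growth activity at or below -80% and every replicate also at or below -80%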;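 further: 0% = DMSO wells and -100% = levofloxacin 16 µg/mL wells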
* = called active by the depositor; ! = a repeat was not active.

SMILES	C diff growth
COc1ccc(C#Cc2ccc([C@@H]3[C@H](CO)N4CCCCN(C(=O)Nc5ccc(F)cc5)C[C@@H]34)cc2)cc1	-93*
C[C@@H]1CN([C@H](C)CO)C(=O)c2cc(NC(=O)Nc3ccc(C(F)(F)F)cc3)ccc2O[C@@H](C)CCCCO[C@@H]1CN(C)Cc1ccc2c(c1)OCO2	-42
C[C@@H]1CN([C@@H](C)CO)S(=O)(=O)c2ccc(C#CC3CC3)cc2O[C@@H]1CN(C)C(=O)C1CC1	0
C[C@@H](NC(=O)C[C@@H]1C[C@@H]2c3cc(NC(=O)CN(C)C)ccc3O[C@@H]2[C@@H](CO)O1)c1ccccc1	1
Cc1ccc(-c2ccc([C@H]3[C@H](CO)N4CCCCN(C(=O)Nc5cccc(F)c5)C[C@@H]34)cc2)cc1	-99*
O=C(C[C@@H]1CC[C@H]2[C@@H](COC[C@H](O)CN2C(=O)Nc2ccc(F)cc2)O1)NCC1CC1	29
COCC(=O)Nc1ccc2c(c1)[C@@H]1C[C@H](CC(=O)N(C)C)O[C@@H](CO)[C@@H]1O2	0
CCC(=O)NC[C@H]1N[C@H](CO)[C@@H]1c1ccc(C2=CCCC2)cc1	-4
O=C(C[C@H]1CC[C@@H]2[C@H](COC[C@H](O)CN2C(=O)Nc2ccc(Cl)c(Cl)c2)O1)NCc1ccc(Cl)cc1	-52
CC(C)CC#Cc1ccc([C@@H]2[C@@H](CO)N3CCCCN(C(=O)Nc4ccccc4)C[C@@H]23)cc1	55
C[C@@H]1CN([C@H](C)CO)C(=O)c2cc(/C=C/c3ccccc3)cnc2O[C@@H]1CN(C)C(=O)C1CC1	3
COc1ccc(C#Cc2ccc([C@H]3[C@@H](CO)N4CCCCN(C(=O)Nc5ccc(F)cc5)C[C@H]34)cc2)cc1	17
COc1ccc(NC(=O)N2C[C@@H]3N[C@H](C2)C3c2ccc(-c3cccc(F)c3)cc2)cc1 (stereo partly drawn)	3
N#Cc1ccc(-c2ccc([C@@H]3[C@@H]4CN(C(=O)Nc5ccc6c(c5)OCO6)C[C@H]3N4)cc2)cc1	22
CN(C)C(=O)c1cccc(-c2ccc(C3[C@@H]4CN(Cc5ccc6c(c5)OCO6)C[C@H]3N4)cc2)c1 (stereo partly drawn)	10
C[C@@H]1CCCCO[C@@H](CN(C)Cc2ccc3c(c2)OCO3)[C@H](C)CN([C@H](C)CO)C(=O)c2cc(NC(=O)Nc3ccc(C(F)(F)F)cc3)ccc2O1	-95*
CO[C@H]1CN(C)C(=O)c2ccc(NC(=O)Nc3ccc(Cl)c(Cl)c3)cc2OC[C@H](C)NC[C@H]1C	-97*
COCC(=O)N(C)C[C@@H]1Oc2ncc(C#CC3(O)CCCC3)cc2C(=O)N([C@H](C)CO)C[C@H]1C	-3
C[C@@H]1CCCCO[C@H](CN(C)CC2CCCCC2)[C@H](C)CN([C@H](C)CO)C(=O)c2cc(NC(=O)Nc3ccc(C(F)(F)F)cc3)ccc2O1	-103*
COc1cccc(-c2ccc(C3[C@@H]4CN(C(=O)C5CCCC5)C[C@H]3N4)cc2)c1 (stereo partly drawn)	-5
CC(C)NC(=O)N(C)C[C@@H]1Oc2ccc(NC(=O)C3CCCCC3)cc2C(=O)N([C@@H](C)CO)C[C@H]1C	0
N#Cc1ccc(-c2ccc3c(c2)[C@H]2[C@H](CCN2C(=O)c2ccc(F)cc2)[C@@H](CO)N3)cc1	11
C[C@H]1CN([C@@H](C)CO)C(=O)Cc2cc(NC(=O)Nc3cccc4ccccc34)ccc2O[C@H]1CN(C)C(=O)Nc1ccc(C(F)(F)F)cc1	-4
C[C@H](CO)N1C[C@H](C)[C@H](CN(C)C(=O)NC2CCCCC2)Oc2c(NS(=O)(=O)c3ccccc3)cccc2C1=O	2
N#Cc1ccc(-c2ccc(C3[C@@H]4CN(C(=O)C5CC5)C[C@H]3N4)cc2)cc1 (stereo partly drawn)	-11
SMILES	C diff growth
O=C(CC1CC1)N1[C@H](CO)[C@@H](c2ccccc2)C12CN(S(=O)(=O)c1ccccc1)C2	9
C[C@@H]1CN([C@@H](C)CO)C(=O)c2cc(C#CC3(O)CCCC3)cnc2O[C@H]1CN(C)C(=O)C1CCCCC1	-3
O=C(Nc1ccccc1)N1C[C@@H]2N[C@H](C1)C2c1ccc(-c2ccccc2F)cc1 (stereo partly drawn)	39
COc1ccc(CN(C)C[C@@H]2Oc3c(NC(=O)Nc4ccc(C(F)(F)F)cc4)cccc3C(=O)N([C@@H](C)CO)C[C@H]2C)cc1	15
CC(=O)N1CC2(C1)[C@H](c1ccccc1)[C@@H](CO)N2Cc1cccc(Cl)c1	-3
COc1ccc2c3c([nH]c2c1)[C@H](CO)N(C(=O)CN(C)C)CC31CCN(Cc2ccccc2)CC1	3
Fc1cccc(-c2ccc([C@@H]3[C@@H]4CN(Cc5nccs5)C[C@H]3N4)cc2)c1	64
CC(C)(O)C#Cc1ccc([C@H]2[C@@H](CO)N3CCCCN(Cc4ccccc4F)C[C@@H]23)cc1	6
Cc1noc(C)c1NC(=O)N(C)C[C@H]1Oc2ccc(NC(=O)CCCCCC(=O)Nc3ccccc3N)cc2CC(=O)N([C@H](C)CO)C[C@H]1C	0
Cc1ccc(S(=O)(=O)N(C)C[C@H]2OCCCC[C@H](C)Oc3ccc(NC(=O)Nc4cccc5ccccc45)cc3C(=O)N([C@@H](C)CO)C[C@@H]2C)cc1	-2
CC(C)CC#Cc1ccc([C@H]2[C@@H](CO)N3CCCCN(C(=O)Nc4ccccc4)C[C@H]23)cc1	-87*
O=C(Nc1cccc(F)c1)N1CCCCN2[C@H](CO)[C@H](c3ccc(-c4ccncc4)cc3)[C@@H]2C1	2
C[C@@H]1CCCCO[C@H](CN(C)S(=O)(=O)c2ccc(Cl)cc2)[C@@H](C)CN([C@@H](C)CO)C(=O)c2cc(NC(=O)C3CCCCC3)ccc2O1	-1
CCCC(=O)Nc1ccc2c(c1)C(=O)N(C)C[C@H](OC)[C@@H](C)CN(C(=O)c1ccccc1F)[C@H](C)CO2	-1
O=C(C[C@@H]1C[C@@H]2c3cc(NC(=O)C4CCOCC4)ccc3O[C@@H]2[C@@H](CO)O1)NCc1cccnc1	-5
COCCNC(=O)C[C@H]1C[C@H]2c3cc(NC(=O)COC)ccc3O[C@H]2[C@H](CO)O1	0
N#Cc1cccc(-c2ccc3c(c2)[C@H]2[C@H](CCN2C(=O)c2ccncc2)[C@@H](CO)N3)c1	-3
O=C(C[C@@H]1C=C[C@H](NC(=O)c2ccccc2)[C@H](CO)O1)Nc1ccc(-c2ccccc2)cc1	5
O=S(=O)(c1ccccc1)N1CC2(C1)[C@@H](c1ccccc1)[C@@H](CO)N2CC1CCCC1	-6
CC=Cc1ccc2n(c1=O)C[C@H]1[C@H](CO)[C@@H](C(=O)N(C)C)[C@@H]2N1S(=O)(=O)c1ccccc1C (mixture of isomers)	-3
COc1cccc(S(=O)(=O)N2C[C@@H]3N[C@H](C2)C3c2ccc(-c3cccc(C)c3)cc2)c1 (stereo partly drawn)	-94*!
O=C(Nc1ccccc1F)N1CCCCN2[C@@H](CO)[C@@H](c3ccc(/C=C/c4ccccc4)cc3)[C@@H]2C1	-96*
O=C(c1ccc(F)cc1)N1CC[C@H]2[C@H](CO)Nc3ccc(C#Cc4ccccc4F)cc3[C@H]21	69
Cc1ccc(-c2ccc(C3[C@@H]4CN(Cc5cccc(F)c5)C[C@H]3N4)cc2)cc1 (stereo partly drawn)	-94*
CCCN(C)C[C@H]1OCCCC[C@@H](C)Oc2ccc(NC(=O)Nc3ccc(C(F)(F)F)cc3)cc2C(=O)N([C@@H](C)CO)C[C@H]1C	-107*
C[C@@H]1CN([C@H](C)CO)S(=O)(=O)c2ccc(/C=C/c3ccccc3)cc2O[C@H]1CN(C)C(=O)Nc1cccc(F)c1	7
